According to PubChem BioAssay AID1345085 (National Center for Advancing Translational Sciences (NCATS), 2018):
Results filed as inconclusive are left out. Unmarked numbers belong to inactive results. Calls of active or inactive are those of the source. The call rests on the fitted dose curve; in most records, active means well fitted cell-killing curve with a large enough effect; inconclusive means small, poorly fitted or top-dose-only effect, or effect the other way; inactive means no such curve, though single readings can be large or run the other way.

Tested on: HeLa
Assay: Confirmatory qHTS for gynecologic anti-cancer compounds from libraries of approved drugs and bioactive compounds; further: nearly all actives have a fitted effect of over 55% in size
Settings: gynecologic cancer cell panel viability, ATPlite luminescence, 48 h; series mostly up to 57.6 µM; activity change, negative = viability loss: at the top concentration
Procedure, shortened: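 ATP-based luminescent viability (ATPlite) after 48 h drug treatment at 37 °C, 5% CO2, across 57.5 uM–0.977 nM in 1:3 steps. Cells seeded at 1,000 per well 16 h beforehand; IC50 values computed, HEK 293T as selectivity control.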
On the % scale 0 is the no-effect control and ±100 the full control effect; potency means the concentration at half of the fitted maximal effect.

CNc1nc(Nc2ccc(C(=O)N3CCOCC3)cc2OC)ncc1Cl was tested. Which Potency did it give?
The Potency was 6850 nM (active).

For NS(=O)(=O)c1ccc(Nc2nc(OCC3CCCCC3)c3[nH]cnc3n2)cc1, which Potency is on record?
The Potency was 24300 nM (active).

With CC(C)Oc1ccc(C(=O)NC(CNC(=O)CN(C)C)Cc2ccc(-c3cn4cccc(C(C)O)c4n3)cc2)cc1Cl (stereo not given) as the compound, how does the Potency read?
Its Potency is 153 nM (active).

For CNCc1ccc(-c2[nH]c3cc(F)cc4c3c2CCNC4=O)cc1, which “activity change, negative = viability loss” value is on record?
Its value is -7.25%.

Which Potency does the source give for Cc1nc(N)nc(N)c1-c1ccc(Cl)c(Cl)c1 here?
The Potency was 3060 nM (active).

NC(=O)Nc1cc(-c2cccc(F)c2)sc1C(=O)NC1CCCNC1 (stereo not given) was tested. Which Potency did it give?
Its Potency is 1220 nM (active).

COCCOc1ccc2c(c1)ncn2-c1ccc2cccc(N3CCC(N)CC3)c2n1 was tested. Which Potency did it give?
The Potency was 12200 nM (active).

Cc1cc(C(=O)N2CCN(c3cccc(Cl)c3)CC2)n(-c2ccccc2)n1 was tested. Which Potency did it give?
The Potency was 2170 nM (active).

CN(C)CC/C=C1\c2ccccc2COc2ccccc21 was tested. Which “activity change, negative = viability loss” value did it give?
Its value is -17.2%.

With Nc1ccc(-c2ccc3ncc4ccc(=O)n(-c5cccc(C(F)(F)F)c5)c4c3c2)cn1 as the compound, how does the Potency read?
The Potency was 385 nM (active).

How did the Potency turn out when CNC(=O)c1nn(C)c2c1C(C)(C)Cc1cnc(Nc3ccc(N4CCN(C)CC4)cc3)nc1-2 was run?
The Potency was 1530 nM (active).

How did the Potency turn out when CC(=O)OC12COC1CC(O)C1(C)C(=O)C(O)C3=C(C)C(OC(=O)C(O)C(NC(=O)OC(C)(C)C)c4ccccc4)CC(O)(C(OC(=O)c4ccccc4)C21)C3(C)C (stereo not given) was run?
Its Potency is 9.7 nM (active).

Which Potency does the source give for COc1cc2c(Oc3ccc(-c4cnc(Nc5ccc(F)cc5)n(C)c4=O)cc3F)ccnc2cc1OCCCN1CCOCC1 here?
The Potency was 21700 nM (active).

With COc1cc2nccc(Oc3ccc(NC(=O)C4(C(=O)Nc5ccc(F)cc5)CC4)cc3)c2cc1OC as the compound, how does the Potency read?
Its Potency is 13700 nM (active).

For CC1=C(CO)C(=O)O[C@@H]([C@@H](C)[C@H]2CC[C@H]3[C@@H]4C[C@H]5O[C@]56[C@@H](O)C=CC(=O)[C@]6(C)[C@H]4CC[C@]23C)C1, which Potency is on record?
Its Potency is 2110 nM (active).
